Screening data (PubChem)
A selection: hits, their analogues and other compounds. The true share with any hit is near 27%.
CYP2C9 act: human CYP2C9 activators, primary screen, biochemical, luminescence; Cytochrome P450 2C9 (Homo sapiens), P11712; recombinant CYP2C9, luciferin-H conversion; hits give high values; factor 1 = untreated enzyme, 0 = blocked; activation factor at 5 µM; 1.4% of 96,000 active; AID 1024, 2008;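 active = activation factor of 2 or more for CYP2C9 at a 5 µM dose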
Target sequence (P11712 whole entry, looked up): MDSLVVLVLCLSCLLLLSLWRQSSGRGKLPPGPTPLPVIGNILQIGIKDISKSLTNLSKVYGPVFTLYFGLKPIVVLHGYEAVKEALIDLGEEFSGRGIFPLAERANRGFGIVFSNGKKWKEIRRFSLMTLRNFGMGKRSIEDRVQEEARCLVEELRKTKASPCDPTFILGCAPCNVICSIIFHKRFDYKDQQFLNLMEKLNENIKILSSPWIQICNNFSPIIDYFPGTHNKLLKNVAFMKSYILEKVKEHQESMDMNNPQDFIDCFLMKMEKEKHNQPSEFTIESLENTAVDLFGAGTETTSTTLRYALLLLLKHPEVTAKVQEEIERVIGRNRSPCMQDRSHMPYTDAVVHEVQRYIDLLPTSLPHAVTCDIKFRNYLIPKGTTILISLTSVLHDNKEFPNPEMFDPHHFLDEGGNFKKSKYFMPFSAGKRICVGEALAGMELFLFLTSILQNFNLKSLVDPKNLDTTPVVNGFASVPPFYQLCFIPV
CYP2C9 inhib: blockers of cytochrome P450 2C9 activity – biochemical, luminescence, ADME assay, primary screen. 20% of 96,000 active. P11712. CYP2C9 Supersomes, luciferin-H conversion. AID 777, 2007. inhibition, % at 5 µM;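 active = blocking of liver enzyme CYP2C9 beyond about 50% at 5 µM, limit read from the data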
CYP2C19 inh: blockers of cytochrome P450 2C19 activity – biochemical, luminescence, ADME assay, primary screen | CYP2C19 Supersomes, luciferin-H EGE luminescence, 30 min | inhibition, % at 5 µM | 21% of 96,000 active | AID 778, 2007;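 active = CYP2C19 inhibition above a set limit at 5 µM in the primary screen, cut at about 50% in these data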
Cav32 inh: Cav3.2 calcium influx blockers – cell-based, Fluo-4 calcium fluorescence, FDSS, MLSMR library, primary screen | Cav3.2-expressing cells; hits give low values | 4% of 100,000 active | Voltage-dependent T-type calcium channel subunit alpha-1H (Homo sapiens), O95180 | B-score at 10 µM | AID 449739, 2010;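 active = single-dose well whose peak fluorescence ratio is a statistical outlier from its plate by either plate-standardised score or position-corrected B-score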
CYP2C19 activ: human CYP2C19 activators, primary screen, biochemical, luminescence | Cytochrome P450 2C19 (Homo sapiens), P33261 | activation factor at 5 µM | recombinant CYP2C19, luciferin-H EGE luminescence; hits give high values; 0 = fully inhibited enzyme, 1 = untreated enzyme | 96,000 tested, under 10 active;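 active = activation factor of at least 2 at 5 µM in the primary screen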
Hits are given with their value; i = inactive; nt = not tested or not shown.

SMILES	CYP2C9 act	CYP2C9 inhib	CYP2C19 inh	Cav32 inh	CYP2C19 activ
Cc1n[nH]c(C)c1S(=O)(=O)N(CC(=O)Nc1ccc2c(c1)OCCO2)c1ccc(C(C)C)cc1	i	67.5	i	i	i
O=C(Nc1ccccc1)C1C2CCC3C(CCC21)C3(Cl)Cl (stereo unspecified)	i	i	i	i	i
CCN(C(=O)c1cccs1)c1nnc(-c2ccncc2)s1	i	71.2	100.0	i	i
O=C(Nc1cccc(F)c1)C1CC(=O)N(c2ccc(Br)cc2)C1 (stereo unspecified)	i	63	63	-5.4	i
COC(=O)c1cccc(NC(=O)CN(c2ccc3c(c2)OCO3)S(C)(=O)=O)c1C	i	70.8	90.1	i	i
Cc1nc2ccccc2n1CC(O)Cn1c2ccccc2c2ccccc21 (stereo unspecified)	i	78	75	i	i
COc1ccc(-c2nc3c(c(=O)[nH]c(=O)n3Cc3ccccc3)n2Cc2ccccc2)cc1	i	i	i	-6.4	i
N/C(CCN1CCCCC1)=N/O	i	i	i	i	i
CCOC(=O)c1c(C)[nH]c(C(=O)COC(=O)c2ccccn2)c1C	i	55.6	i	i	i
COC(=O)c1ccc(/C=N\NC(=O)c2ccc(C)cc2Cl)cc1	i	i	i	i	i
O=C(O)CCc1ncc(C(F)(F)F)cc1Cl	i	i	i	i	i
O=C(NCCOC(=O)c1cccs1)c1cccnc1	i	i	61	i	i
O=C(/N=C1\NC(=O)C(F)(C(F)(F)F)S1)NC1CCCCC1 (stereo unspecified)	i	85	i	nt	i
CCN(CCO)c1ncnc2c1sc1nc(CC(C)C)c3c(c12)CC(C)(C)OC3	i	68.7	i	i	i
CC(C)(C)S(=O)(=O)c1ccc(S(=O)(=O)C(C)(C)C)s1	nt	nt	nt	i	nt
O=C(CSc1cn(Cc2cccc(F)c2)c2ccccc12)NCc1ccc(F)cc1	nt	nt	nt	i	nt
COCCNC(=O)c1ccc(CS(=O)(=O)c2ccc(Cl)cc2)o1	i	i	i	i	i
COc1ccc(-n2c(=O)c3ccccc3n(Cc3ccc(F)cc3)c2=O)cc1OC	i	i	i	i	i
CCn1c(SCC(=O)N2CCC(C(N)=O)(N3CCCCC3)CC2)nnc1-c1ccccc1	nt	nt	nt	i	nt
CCC(C)NC(=O)C1CCN(S(=O)(=O)c2ccc(OC)cc2)CC1 (stereo unspecified)	i	i	i	i	i
CCOc1cc(S(=O)(=O)NCCc2ccc(OC)c(OC)c2)c(OCC)cc1-n1cnnn1	i	75.8	i	i	i
O=C(Nc1cccc(F)c1)C1CC(=O)N(c2ccc(Cl)cc2)C1 (stereo unspecified)	i	71	88	-5.8	i
CC(C)C[C@H](NC(=O)c1nc[nH]c1C(=O)N1CCN(C(=O)OC(C)(C)C)CC1)C(=O)OC(C)(C)C	nt	nt	nt	i	nt
CCOC(=O)CC(=O)CSc1nc2c(cc1C#N)CCCCC2	i	66	i	i	i
O=C(CSc1ccc2ccccc2c1)Nn1cnnc1	i	90	88	i	i
SMILES	CYP2C9 act	CYP2C9 inhib	CYP2C19 inh	Cav32 inh	CYP2C19 activ
CC(C)CCNC(=O)NC(=O)CSc1nnc(COc2ccccc2Cl)o1	i	53	i	-4.8	i
O=C(Cn1ccc2ccccc2c1=O)NCCC(=O)Nc1ccc2c(c1)OCCO2	i	i	i	i	i
O=C(c1ccc2c(c1)OCO2)N1CCCc2ccccc21	i	i	83	i	i
CC(C)(C)n1nnnc1CN(Cc1ccc(F)cc1)Cc1ccco1	i	87	93	-4.7	i
CCOc1ccc(S(=O)(=O)N2CCCC2)cc1	i	i	i	i	i
COc1ccccc1N1CCN(S(=O)(=O)c2ccccc2)CC1	i	86	92	i	i
CCN(CC)c1nc(=S)nc(NC(C)(C)C)[nH]1	i	i	i	i	i
CCOC(=O)c1c(NC=O)sc2c1CCC2	i	i	i	nt	i
Cc1nc2ncnn2c(Nc2ccc3c(c2)OCO3)c1Cc1ccccc1	i	i	72	i	i
CN(C)S(=O)(=O)N1CCN(C(=O)c2ccccc2Cl)CC1	i	i	76.0	i	i
CCOC(=O)c1c(C)[nH]c(C(=O)O)c1C	i	i	i	i	i
CS(=O)(=O)N1CCN(C(=O)c2cc(-c3ccccc3)nc3ccccc23)CC1	i	i	i	i	i
CCC(C)NC(=O)Nc1ccc2c(c1)N(C)C(=O)c1ccccc1S2 (stereo unspecified)	i	97	70	i	i
O=C1Nc2ccccc2C(O)(C(=O)NC2CC2)N1c1ccc(Cl)c(Cl)c1 (stereo unspecified)	i	i	i	i	i
O=C(NC1CCCCC1)N1CCCc2ccccc21	i	i	53	i	i
O=C(c1ccccc1)C(CCC(CN1CCOCC1)C(=O)c1ccccc1)CN1CCOCC1 (stereo unspecified)	i	i	69	i	i
Cc1c(C(=O)NCc2cccnc2)oc2ccc(S(=O)(=O)N3CC(C)CC(C)C3)cc12 (stereo unspecified)	i	i	i	nt	i
Cc1ccc(C(=O)Cn2nnc3ccccc32)cc1	i	i	i	i	i
Cc1cccn2c(/C=N/OCc3cccc(F)c3)c(-c3ccc(Cl)cc3)nc12	i	i	i	nt	i
CCOc1ccccc1-n1c(SCC(=O)Nc2ccc(CC)cc2)nc2n[nH]c(C)c2c1=N	i	i	i	nt	i
Cc1ccc(C(=O)CSc2nc3ccccc3o2)cc1	i	i	i	i	i
COc1ccc(C(=O)NCCSCc2ccccc2C)cc1	i	52	55	i	i
O=c1ccnc(SCc2ccccc2Cl)[nH]1	i	60	i	i	i
O=C(Nc1ccccc1)c1ccccc1NC(=O)C1CCCCC1	i	i	i	i	i
COC(=O)c1sccc1NC(=O)CSc1ccccc1NS(=O)(=O)c1ccc(Br)cc1	i	79.8	i	i	i
CN(Cc1nc(-c2cccnc2)no1)S(=O)(=O)c1ccc2ccccc2c1	i	i	86	i	i
CCOC(=O)c1[nH]c2ccc(OCC)cc2c1NC(=O)CN1CCCC(C)C1 (stereo unspecified)	i	60	78	i	i
CCN1CCN(Cc2nc3c(c(=O)n(C)c(=O)n3C)n2C(C)C(C)=O)CC1 (stereo unspecified)	i	i	68	i	i
CCOC(=O)c1ccc(NS(=O)(=O)N2CCCCCC2)cc1	i	68	i	i	i
